According to PubChem BioAssay (NCI):
Values joined by “and” are separate entries in the source; they are usually repeats but may differ in a detail not shown here. Equal values may be shown once. About 83,000 compounds went through this panel and 20% of them were active in at least one assay; those are over-represented in the sample as a whole.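 Each cell line was grown in a 96-well plate and treated with one concentration of compound for 48 hours. Values below 10 were considered active.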 Active and inactive are the calls of the source.

Columns and labels:
Assay in all cases: NCI-60 one-dose screen, 48 h (100 = growth as untreated, 0 = no growth, -100 = all killed)
Details in all cases: 10 µM unless noted
NCI-H23 lung = test system: NCI-H23 lung
NCI-H226 lung = test system: NCI-H226 lung
NCI-H322M lung = test system: NCI-H322M lung
HOP-62 NSCLC = test system: HOP-62 NSCLC
NCI-H460 lung = test system: NCI-H460 lung
HOP-92 NSCLC = test system: HOP-92 NSCLC
NCI-H522 lung = test system: NCI-H522 lung
A549/ATCC NSCLC = test system: A549/ATCC NSCLC
786-0 renal = test system: 786-0 renal
COLO 205 colon = test system: COLO 205 colon

SMILES	growth (NCI-H23 lung)	growth (NCI-H226 lung)	growth (NCI-H322M lung)	growth (HOP-62 NSCLC)	growth (NCI-H460 lung)	growth (HOP-92 NSCLC)	growth (NCI-H522 lung)	growth (A549/ATCC NSCLC)	growth (786-0 renal)	growth (COLO 205 colon)
CN(C)CCC(=O)c1ccc(Cl)cc1	109% (inactive) and 86.8% (inactive)	99.3% (inactive) and 110% (inactive)	110% (inactive) and 116% (inactive)	112% (inactive) and 115% (inactive)	113% (inactive) and 114% (inactive)	86.4% (inactive) and 124% (inactive)	79.8% (inactive) and -84.6% (active)	109% (inactive) and 107% (inactive)	104% (inactive) and 106% (inactive)	121% (inactive) and 118% (inactive)
NC(=O)C1CC2C=CC1C2 (stereo not given)	92.1% (inactive) and 106% (inactive)	97.7% (inactive) and 98.9% (inactive)	104% (inactive) and 107% (inactive)	91.2% (inactive) and 98.4% (inactive)	103% (inactive) and 110% (inactive)	101% (inactive) and 94.5% (inactive)	106% (inactive) and 94.2% (inactive)	96.2% (inactive) and 100% (inactive)	98% (inactive) and 116% (inactive)	96.8% (inactive) and 120% (inactive)
COc1ccc(-c2ncnc3c2ncn3C/C=C/CCl)cc1	63.6% (inactive) and 80.5% (inactive)	89.4% (inactive) and 81.5% (inactive)	100% (inactive) and 105% (inactive)	98.7% (inactive) and 95.9% (inactive)	67.5% (inactive) and 97.1% (inactive)	37.9% (inactive) and 62.9% (inactive)	48.5% (inactive) and 55.5% (inactive)	81.2% (inactive) and 75% (inactive)	70.2% (inactive) and 80% (inactive)	87.5% (inactive) and 94.1% (inactive)
CC(C)Cc1ccc(C(C)C(=O)NCc2ccc(Cn3c(=O)sn(CCCI)c3=O)cc2)cc1 (stereo not given)	92% (inactive) and -78.3% (active)	83.8% (inactive) and 4.03% (active)	98.2% (inactive) and 59.4% (inactive)	-56.2% (active)	99.6% (inactive) and 3.28% (active)	73.6% (inactive) and -67.5% (active)	69% (inactive) and -55.6% (active)	95.4% (inactive) and -54.7% (active)	94.3% (inactive) and -88.9% (active)	-62.4% (active)
Cn1cc(-c2cc3c(Nc4ccc(CC(=O)Nc5cc(C(C)(C)C)on5)cc4)ncnc3[nH]2)cn1	-34% (active) and -14% (active)	-2.21% (active) and -21.5% (active)	-15.1% (active) and -11.4% (active)	-11.3% (active) and -15.3% (active)	-4.56% (active) and 3.41% (active)	5.01% (active) and -5.97% (active)	-35.7% (active) and -46.8% (active)	4.17% (active) and 8.31% (active)	5.07% (active) and 3.24% (active)	-36.6% (active) and -33.4% (active)
CCOc1ccc(Nc2c3ccccc3nc3ccccc23)cc1	92.1% (inactive) and 36.3% (inactive) and 18.6% (inactive)	-12.9% (active) and 19.1% (inactive)	99.3% (inactive) and 44.4% (inactive) and 38.3% (inactive)	92.5% (inactive) and 37.1% (inactive) and 42.1% (inactive)	93.6% (inactive) and 3.2% (active) and 4.66% (active)	72.2% (inactive) and -5.95% (active) and -4.39% (active)	10.1% (inactive) and 35.9% (inactive)	87.5% (inactive) and 12.3% (inactive) and 21% (inactive)	84.8% (inactive) and 30.1% (inactive) and 43.7% (inactive)	103% (inactive) and -11.2% (active) and 24.5% (inactive)
O=[N+]([O-])c1ccccc1N(S(=O)(=O)c1ccccc1)S(=O)(=O)c1ccccc1	106% (inactive) and 95.9% (inactive)	113% (inactive) and 91.2% (inactive)	90% (inactive) and 95% (inactive)	118% (inactive) and 119% (inactive)	108% (inactive) and 114% (inactive)	92.8% (inactive) and 101% (inactive)	94.7% (inactive) and 87.3% (inactive)	91.3% (inactive) and 80.2% (inactive)	109% (inactive)	129% (inactive) and 117% (inactive)
